40 compounds from PubChem BioAssay (Tox21) can be followed below.

Inconclusive results are not listed. Entries that show only a call come without a potency. Activity calls are given as the source filed them. Calls come from the whole dose curve; as a rule, active = well fitted activation curve with a large enough effect in the signal ratio in the repeat runs (not every such curve was filed as active); inconclusive = weak or mixed curves, or effect the other way; inactive = flat fitted curve, though single readings scatter; the % refers to the signal ratio.

Sequence of Estrogen receptor beta (Homo sapiens) (Q92731 whole entry, looked up): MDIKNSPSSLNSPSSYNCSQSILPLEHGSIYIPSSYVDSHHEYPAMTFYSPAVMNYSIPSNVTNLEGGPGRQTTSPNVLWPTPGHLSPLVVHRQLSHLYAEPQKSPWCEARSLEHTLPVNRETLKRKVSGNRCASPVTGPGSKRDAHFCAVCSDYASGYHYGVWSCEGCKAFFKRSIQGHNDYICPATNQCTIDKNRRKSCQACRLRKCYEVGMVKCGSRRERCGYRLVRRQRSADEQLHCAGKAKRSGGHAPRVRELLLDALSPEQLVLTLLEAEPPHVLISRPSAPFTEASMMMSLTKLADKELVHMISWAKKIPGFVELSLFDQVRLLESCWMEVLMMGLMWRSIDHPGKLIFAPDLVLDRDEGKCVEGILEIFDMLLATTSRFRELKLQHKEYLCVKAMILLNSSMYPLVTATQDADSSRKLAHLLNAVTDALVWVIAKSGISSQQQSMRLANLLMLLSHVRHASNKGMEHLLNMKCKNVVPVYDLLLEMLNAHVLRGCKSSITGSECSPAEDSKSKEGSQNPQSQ

The target in the assay is Estrogen receptor beta (Homo sapiens) (UniProt Q92731). Briefly: qHTS assay to identify small molecule agonists of the estrogen receptor beta (ER-beta) signaling pathway (AID 1259377). As to conditions: ER-beta-UAS-bla HEK293T, beta-lactamase FRET ratio, 16 h; series mostly up to 92.4 µM. From the text:
U.S. Tox21 Program National Center for Advancing Translational Sciences [NCATS] NIH Chemical Genomics Center [NCGC] U.S. Environmental Protection Agency [EPA] National Institutes of Environmental Health Sciences [NIEHS] National Toxicology Program [NTP] U.S. Food and Drug Administration [FDA] Tox21 Assay Overview: Estrogen receptor (ER), a nuclear hormone receptor, plays an important role in development, metabolic homeostasis and reproduction. Two subtypes of ER, ER-alpha and ER-beta, have similar expression patterns with some uniqueness in both types. Endocrine disrupting chemicals (EDCs) and their interactions with steroid hormone receptors like ER causes disruption of normal endocrine function. To identify the compounds that activate ER signaling, an ER beta-UAS-bla GripTite cell line (Life technologies, Madison, WI, USA) containing a beta-lactamase reporter gene under the control of an Upstream Activator Sequence (UAS) was used to screen Tox21 10K compound library.
Tox21 Assay Protocol Summary: ER-beta-UAS-bla HEK293T cells were dispensed at 2,000 cells/5 uL of assay medium containing 2% charcoal stripped FBS per well into black wall/clear-bottom 1536-well plates using a Multidrop Combi (ThermoFisher Scientific, Waltham, MA) dispenser. After the assay plates were incubated at a 37C and 5% CO2 for 6 hr, 23 nL of compounds dissolved in DMSO, positive controls or DMSO only was transferred to the assay plate by a Pintool station (Kalypsys, San Diego, CA). The plates were incubated at 37C and 5% CO2 for 16 hr. Then 1 uL of LiveBLAzerTM B/G FRET substrate was added using a BioRAPTR FRD (Flying Reagent Dispenser, Aurora Discovery, San Diego, CA). After the plates were incubated at room temperature for 2 hours, fluorescence intensity was measured by an Envision plate reader (PerkinElmer, Shelton, CT).
On the technique in general: In qHTS, concentration-response curves come from the screen itself.
Regarding `O=C(O)c1ccccc1-n1cc(C(=O)O)c(=O)c2cc(Nc3c(F)cc(F)cc3Cl)c(Cl)cc21`, the Potency entry was “inactive”. The same measure, in the same setting: the value for `CC(C)Cc1nccs1` was “inactive”; that for `CCCCCCCCCCCCCCCCC(=O)O` was “inactive”; that for `CC(C)(C)NCC(O)COc1ccc(NC(=O)NC2CCCCC2)cc1` (stereo not given) was “inactive”. Turning to `C[C@H](CN1CCCC1)C(=O)c1ccc(C(F)(F)F)cc1`, the Potency result is “inactive”. With `CCCC(=O)OCc1ccccc1`, the Potency result was “inactive”. Consider `S=c1[nH][nH]c(=S)s1`, for which the Potency result is “inactive”. `O=C(O)c1ccc2c(c1)nc(C(=O)NC1CCN(C3CC3)CC1)n2Cc1cc(-c2ccc(Cl)s2)on1`: the activation was -4.72% [at 19 µM] (inactive). For the compound `O=C(Nc1ccccc1)c1cc([N+](=O)[O-])ccc1Cl`, the Potency result is “inactive”. For the compound `O=C1c2ccccc2C(=O)C1c1ccc2ccccc2n1`, the Potency entry is “inactive”. For `CCCCCCCCCCCCN1CCOCC1`, the Potency entry was “inactive”. Turning to `O=C(O)c1ccccc1[N+](=O)[O-]`, the Potency entry is “inactive”. With `Sc1nc(S)nc(S)n1`, the Potency result was “inactive”. Still for that read-out and setting: for `C1CCN(CN2CCCCC2)CC1` the value was “inactive”. On the same count and under the same terms, the value for `CC1(C)CC(O)CC(C)(C)N1[O]` was “inactive”; that for `O=C1c2ccccc2C(=O)C1c1ccc2cc(S(=O)(=O)O)cc(S(=O)(=O)O)c2n1` was “inactive”; that for `CC(=O)c1ccc(Cl)c(Cl)c1Cl` was “inactive”. Same read-out and setting: the value for `Cc1nc(C)c(C)nc1C` was “inactive”.

Take `Cc1ccccc1CCO`: the Potency entry is “inactive”. The same measure, in the same setting: the value for `CC(=O)Nc1ccn(C2COC(COC(=O)c3ccccc3)O2)c(=O)n1` (stereo not given) was “inactive”; that for `CCN(CCCCOC(=O)c1ccc(OC)c(OC)c1)C(C)Cc1ccc(OC)cc1` (stereo not given) was “inactive”. Turning to `Cc1c(-c2cccnc2)c2ccccc2n1CCCCC(=O)O`, the Potency result is “inactive”. Turning to `CCCCCCCCC(=O)OCC(C)OC(=O)CCCCCCCC` (stereo not given), the Potency result was “inactive”. Still for that read-out and setting: for `CO[C@@H]1[C@@H](O[C@@H]2O[C@H](C)[C@@H](O[C@H]3C[C@@](C)(O)[C@@H](O)[C@H](C)O3)[C@H](N(C)C)[C@H]2O)[C@@H](CC=O)C[C@@H](C)[C@@H](O[C@@H]2CC[C@H](N(C)C)[C@@H](C)O2)/C=C/C=C/C[C@@H](C)OC(=O)C[C@H]1OC(C)=O` the value was “inactive”. For `O=C(c1ccc(Cl)cc1)c1ccc(Cl)cc1`, the Potency entry is “inactive”. Turning to `CC(C)=CCC/C(C)=C/C=N/O`, the Potency result was “inactive”. On the same count and under the same terms, the value for `CC(C)(Cc1c[nH]c2ccccc12)NCC(O)COc1ccccc1C#N` (stereo not given) was “inactive”; that for `N#C[C@@H]1CC(F)(F)CN1C(=O)CNC1CC2CCC(C1)N2c1ncccn1` (stereo not given in full) was “inactive”; that for `CCOc1cc(OCC)c(C(C)=O)cc1OCC` was “inactive”.

On to `CC(C)(C)c1ccc(CCC=O)cc1`, for which the Potency result was “inactive”. With `COc1cccc([C@H](O)C2CCN(CCc3ccc(F)cc3)CC2)c1OC`, the Potency result is “inactive”. For the compound `C=CCCC`, the Potency result is “inactive”. Consider `CCCCCCCCS`, for which the Potency entry is “inactive”. As for `O=C(O)c1ccncc1`, the Potency result was “inactive”. `COc1ccc(/C=C/c2cc(OC)cc(=O)o2)cc1`: the Potency entry is “inactive”. As for `OCCc1ccncc1`, the Potency entry was “inactive”. In the case of `Nc1ccccc1Nc1ccccc1`, the Potency result was “inactive”.

On to `O=C(N[C@@H](Cc1ccccc1)[C@@H](O)C(=O)N1C[C@@H](O)[C@@H](O)C1)c1cc2cc(Cl)ccc2[nH]1`, for which the Potency result is “inactive”.

`CCCC1CCCC(=O)O1` (stereo not given): the Potency result is “inactive”. Consider `COc1ccc(CN(CCN(C)C)c2ncccn2)cc1`, for which the Potency entry is “inactive”.
